# Data taken from PubChem BioAssay (NCI).
# The panel holds about 83,000 compounds, 20% with a hit somewhere; the sample as a whole holds those more often.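 The test compound was applied at a single concentration to cells in 96-well plates for 48 hours, and percent growth was recorded.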 The source made the active and inactive calls. The calls were made as follows: active = growth percent below 10; inactive = the rest.
# Test system: HL-60(TB) leukemia
# Experiment: NCI-60 one-dose screen, 48 h (100 = growth as untreated, 0 = no growth, -100 = all killed)
# Conditions: 10 µM unless noted
row,Compound,growth
1,CCN(CC)CCCCCCCCNc1c2ccc(Cl)cc2nc2ccc(OC)cc12,-53.2% (active)
2,N=c1sc(Cc2ccc(Cl)cc2)cn1CC(=O)c1ccc(F)cc1,94.8% (inactive)
3,NC(=O)c1c(NC(=O)/C=C/c2cccs2)sc2c1CCC(=O)C2,2.8% (active)
4,NCCOc1ncccc1/C=C1\C2C=CC=CC2C2C=CC(F)=CC12 (stereo not given),-24.3% (active)
5,Cc1nc2ccccc2c(/C=C/c2ccc(F)cc2)c1C(=O)/C=C/c1ccccc1,7.37% (active)
6,CCCCCOC(=O)Nc1nc(=O)n(C2O[C@H](C)[C@@H](O)[C@H]2O)cc1F (stereo not given in full),92.8% (inactive)
7,C[PH+](c1nc2ccccc2nc1[PH+](C)C(C)(C)C)C(C)(C)C.C[PH+](c1nc2ccccc2nc1[PH+](C)C(C)(C)C)C(C)(C)C.[Au+].[Cl-] (stereo not given),12% (inactive)
8,COc1ccc2c(ccc[n+]2C)c1,132% (inactive)
9,O=[N+]([O-])c1ccc(C=C2C(Cl)=C(Cl)C(Cl)=C2Cl)cc1,34.2% (inactive)
10,CCOC(=O)Nc1ccc2c(c1)/C(=N\NC(=S)NC)c1ccccc1-2,103% (inactive)
11,C=C(C)[C@@H]1CC[C@]2(C(=O)N3CCN(C)CC3)CC[C@]3(C)[C@H](CC[C@@H]4[C@@]5(C)CC[C@H](O)C(C)(C)[C@@H]5CC[C@]43C)[C@@H]12,-52.6% (active)
12,COC(=O)c1oc2c(C(C)=O)c(OCCCN(C)C)ccc2c1C,75.3% (inactive)
13,O=C(CC1Sc2ccccc2NC1=O)NNc1cccc(Cl)c1Cl (stereo not given),9.18% (active)
14,c1ccc(Nc2nc(-c3ccccn3)cs2)nc1,1.61% (active)
15,O=C(O[C@@H]1Cc2c(O)cc(O)cc2O[C@@H]1c1cc(O)c(O)c(O)c1)c1cc(O)c2c(c1)OCO2,91.1% (inactive)
16,O=C(Nc1cccc(-n2cc(-c3ccncc3)c(-c3cc(O)cc(Cl)c3)n2)c1)c1ccc(N2CCOCC2)c(C(F)(F)F)c1,-46.4% (active)
17,COc1ccc(N/C=C/C2=[N+](C)c3ccccc3C2(C)C)c(OC)c1,99.3% (inactive)
18,CCCCCC(C)(O)C(C(=O)O)c1ccccc1 (stereo not given),110% (inactive)
19,CCC(C)[C@H](NC(=O)Nc1cc(C(F)(F)F)cc(C(F)(F)F)c1)C(=O)N[C@@H](Cc1cn(C)cn1)C(=O)OC (stereo not given in full),-78.4% [100 µM] (active)
20,O=C(Nc1ncc(Cc2cccc(C(F)(F)F)c2)s1)C1COc2ccccc2O1 (stereo not given),98.5% (inactive)

row,Compound,growth
1,O=C1/C(=C/c2ccccc2)SC(=Nc2ccccc2)N1Nc1ccccc1,-7.82% (active)
2,Cc1nc2sc(C(=O)Nc3ccccc3)c(N)c2cc1C(C)O (stereo not given),-2.23% (active)
3,Ic1ccc(OCCCCn2ccnc2)cc1,3.58% (active)
4,O=[N+]([O-])c1ccc(N/N=C\c2ccc(O)cc2O)nc1,0.875% (active)
5,CC(=O)N1N=C(c2ccc(Cl)cc2)CC1c1sc(Cl)nc1Cl (stereo not given),89.5% (inactive)
6,Cc1ccc(N)c(O)c1,128% (inactive)
7,COc1ccc(NC2=C(Sc3nc(C)cc(C)n3)C(=O)N(Cc3ccccc3)C2=O)cc1Cl,58.8% [30 µM] (inactive)
8,Cc1cc(C)cc(Nc2nccc(-c3c(-c4ccc(F)cc4)ncn3C3CCNCC3)n2)c1,-58.9% (active)
9,CS(=O)(=O)c1ccc(Nc2nc(N[C@H]3CCCC[C@H]3N)nc3cc[nH]c(=O)c23)cc1,-16.9% (active)
10,COc1ccc(-c2nc3ccc(-c4nc5ccc(N6CCN(c7ccc(F)cc7)CC6)cc5[nH]4)cc3[nH]2)cc1OC,46.5% (inactive)
11,CCCC(=O)CC(=O)c1ccccc1,112% (inactive)
12,C=C(C)[C@@H]1CC[C@]2(C(=O)OC)CC[C@]3(C)[C@H](CC[C@@H]4[C@@]5(C)C/C(=C/c6cccc(I)c6)C(=O)C(C)(C)[C@@H]5CC[C@]43C)[C@@H]12,97.6% (inactive)
13,O=S(=O)(Nc1ccc(F)cc1)c1ccc(-c2cnc(C3CC3)o2)cc1,-28.1% (active)
14,O=C(O)CCN1C(=O)/C(=C/C(Cl)=C/c2ccccc2)SC1=S,5.78% (active)
15,O=C(COc1ccc(/C=C2\Cc3ccc(Cl)cc3C2=O)cc1)Nc1nccs1,67.3% (inactive)
16,Clc1ccc2nc3nc4ccc[nH]c4cc3c2c1,88.2% (inactive)
17,O=C(Oc1ccc(CO[N+](=O)[O-])cc1)c1ccccc1,-45.9% (active)
18,Cc1cc(C)nc(NS(=O)(=O)c2ccc(Nc3nc4nc(SCc5ccccc5)nc(-c5ccc(O)cc5)c4c(=O)[nH]3)cc2)n1,86.3% (inactive)
19,COc1ccc(NC(=O)c2sc3nc(C)c(C(C)=O)cc3c2N)cc1,94% (inactive)
20,Cc1cccc2c1O/C(=C\c1ncc([N+](=O)[O-])n1C)C2=O,-9.87% (active)
